In PubChem BioAssay (NCATS):
Results filed as inconclusive are left out. A call without a number means that no potency is given here. Values without a mark were called inactive. Calls of active or inactive are those of the source. Unless noted, calls follow the shape of the dose curve; as a rule, active = well fitted curve in the direction sought with a large enough effect; inconclusive = small, poorly fitted or top-dose-only effect, or another doubt; inactive = no such curve, though single readings can be large; an effect the other way counts as inactive or inconclusive.

Legend:
[1] = Primary qHTS for inhibitors of La Crosse Virus (LACV) - induced cell death in SH-SY5Y cells (AID 1508616); also: potency is read from the fitted curve at half-maximal effect
Summary of the method: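 Readout was luminescence from ATPLite 1step added after a 6-day LACV infection (0.01 MOI) of SH-SY5Y cells that had received pin-transferred compound 24 hr after seeding.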

[2] = target: Calcium and integrin-binding protein 1 (Homo sapiens) (UniProt Q99828); test: Validation qHTS for Identification of Calcium Integrin Binding protein 1 (CIB1) Competitor (AID 1508618)
Summary of the method: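 CIB1-GST (1 uM final) in 5 mM HEPES pH 7.4, 125 mM NaCl, 5 mM CaCl2, 0.01% Tween20 was preincubated 15 min at room temperature with compound (up to 114 uM), then FITC-alphaIIb peptide (100 nM) added for 15 min; fluorescence polarization read.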

[3] = Primary qHTS for small molecule stabilizers of the endoplasmic reticulum resident proteome: Secreted ER Calcium Modulated Protein (SERCaMP) assay (AID 1508630)
Summary of the method: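 GLuc-SERCaMP-expressing SH-SY5Y cells, pretreated 16 h with compound, are challenged with thapsigargin to empty ER calcium stores; after 4 h, coelenterazine is added directly to the medium and luminescence is imaged.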

[4] = Counterscreen qHTS for small molecule stabilizers of the endoplasmic reticulum resident proteome: GLuc-NoTag assay (AID 1508627);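 also: SH-SY5Y cells given compound then 100 nM thapsigargin to empty ER calcium; series mostly up to about 76 µM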
Summary of the method: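 SH-SY5Y cells stably expressing constitutively secreted GLuc without SERCaMP tag, exposed to compound for 19 hr, then to 100 nM thapsigargin for 4 hr at 37C. Medium luciferase was read by coelenterazine luminescence without lysis.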

[5] = Confirmatory qHTS for small molecule stabilizers of the endoplasmic reticulum resident proteome: Secreted ER Calcium Modulated Protein (SERCaMP) assay (AID 1508628); also: potency is read from the fitted curve at half-maximal effect; nearly all actives have a fitted effect of over 40% in size
Summary of the method: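 We seeded SH-SY5Y-GLuc-SERCaMP cells, added compounds (three concentrations in the primary run, eleven up to 76.6 uM in confirmation), incubated 16 h, depleted ER calcium with thapsigargin, and read luciferase 4 h later.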

[6] = target: Cytochrome P450 2D6 (Homo sapiens) (UniProt P10635); test: Cytochrome P450 family 2 subfamily D member 6 (CYP2D6) small molecule antagonists: luciferase biochemical (cell-free) qHTS assay (AID 1645840; active = well fitted curve in the direction sought with a large enough effect in the repeat runs; an effect the other way counts as inactive or inconclusive; also: series mostly up to about 57 µM; nearly all actives have a fitted effect of over 55% in size)
Summary of the method: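 P450-Glo luminescent screen: recombinant CYP2D6 enzyme–proluciferin substrate mix preincubated with compound 10 min at room temperature, then NADPH regeneration added for 1 h at room temperature. Detection reagent added for 20 min; luciferin light read as relative luminescence units.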

[7] = Cell Viability qHTS for small molecule stabilizers of the endoplasmic reticulum resident proteome (AID 1508629); settings: cell viability counter-screen, 100 nM thapsigargin for final 4 h;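 also: human SH-SY5Y neuroblastoma cells carrying the GLuc-SERCaMP reporter; compound exposure about 46 h in total before the viability read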

Chain of Calcium and integrin-binding protein 1 (Homo sapiens) (Q99828 whole entry, looked up): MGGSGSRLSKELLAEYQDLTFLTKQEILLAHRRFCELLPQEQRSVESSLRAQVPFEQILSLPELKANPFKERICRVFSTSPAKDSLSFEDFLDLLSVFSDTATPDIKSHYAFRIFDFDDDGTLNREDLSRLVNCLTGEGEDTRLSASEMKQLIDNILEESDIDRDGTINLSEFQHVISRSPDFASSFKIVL
Chain of Cytochrome P450 2D6 (Homo sapiens) (P10635 whole entry, looked up): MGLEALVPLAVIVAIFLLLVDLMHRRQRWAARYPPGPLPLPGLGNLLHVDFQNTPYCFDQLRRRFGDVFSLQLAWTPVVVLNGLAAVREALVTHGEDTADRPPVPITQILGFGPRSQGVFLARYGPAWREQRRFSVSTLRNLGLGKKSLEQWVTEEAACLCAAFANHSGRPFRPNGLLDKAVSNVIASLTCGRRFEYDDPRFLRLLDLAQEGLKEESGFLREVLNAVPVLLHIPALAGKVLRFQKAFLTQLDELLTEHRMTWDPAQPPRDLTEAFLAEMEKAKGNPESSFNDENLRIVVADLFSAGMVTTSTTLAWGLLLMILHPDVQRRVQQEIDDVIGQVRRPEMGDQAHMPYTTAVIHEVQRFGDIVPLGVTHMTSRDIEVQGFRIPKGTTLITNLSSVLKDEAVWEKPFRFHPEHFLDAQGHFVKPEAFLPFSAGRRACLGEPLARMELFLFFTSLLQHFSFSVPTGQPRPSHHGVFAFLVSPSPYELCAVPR

CC(N)c1cccc(Cl)c1Cl (configuration not stated)
Potency [1]: inactive | Potency [2]: inactive | outcome [3]: inactive

CCCCCCCCCCCCCC(=O)O[C@@H]1[C@@H](C)[C@@]2(O)[C@@H](C=C(CO)C[C@@]3(O)C(=O)C(C)=C[C@@H]23)C2C(C)(C)[C@@]21OC(C)=O (some centres not stated)
Potency [1]: inactive | Potency [2]: inactive | outcome [3]: inactive

CN(C(=O)Cc1ccc(Cl)c(Cl)c1)C(CN1CCCC1)c1cccc(OCC(=O)O)c1 (configuration not stated)
Potency [1]: inactive | Potency [2]: inactive | outcome [3]: inactive

CCCN1CCc2cc(O)cc3c2[C@H]1Cc1ccc(O)c(O)c1-3
Potency [1]: 2 µM (active) | Potency [2]: inactive | outcome [3]: inactive

NC(C(=O)O)c1cc(=O)[nH]o1 (configuration not stated)
Potency [1]: inactive | Potency [2]: inactive | outcome [3]: inactive

CC(=O)OCC1=C(C(=O)O)N2C(=O)[C@@H](NC(=O)CCC[C@@H](N)C(=O)O)[C@H]2SC1
Potency [1]: inactive | Potency [2]: inactive | outcome [3]: inactive

CCCN(CCC)C1CCc2cccc(O)c2C1 (configuration not stated)
Potency [1]: inactive | Potency [2]: inactive | outcome [3]: inactive

N[C@@]1(C(=O)O)CC[C@@H](C(=O)O)C1
Potency [1]: inactive | Potency [2]: inactive | outcome [3]: inactive

CC(C)[C@@]1(NC(=O)[C@@H]2C[C@@H]3c4cccc5[nH]cc(c45)C[C@H]3N(C)C2)O[C@@]2(O)[C@@H]3CCCN3C(=O)[C@H](Cc3ccccc3)N2C1=O
Potency [1]: inactive | outcome [4]: inactive | Potency [5]: 25.1 µM (active)

NCCCP(=O)(O)O
Potency [1]: inactive | Potency [2]: inactive | outcome [3]: inactive

COc1ccc(OC)c(C(O)C(C)N)c1 (configuration not stated)
Potency [1]: inactive | Potency [2]: inactive | outcome [3]: inactive | Potency [6]: inactive

CC(C)(C)c1o[nH]c(=O)c1CC(N)C(=O)O (configuration not stated)
Potency [1]: inactive | Potency [2]: inactive | outcome [3]: inactive

CN1CC[C@@]2(C)c3cc(OC(=O)Nc4ccccc4)ccc3N(C)[C@@H]12
Potency [1]: inactive | outcome [4]: inactive | Potency [5]: 39.8 µM (active) | outcome [3]: inactive

CCCN(CCC)C1Cc2cc(OC)c(OC)cc2C1
Potency [1]: inactive | Potency [2]: inactive | outcome [3]: inactive

COc1ccc2[nH]cc(CCN)c2c1
Potency [1]: inactive | Potency [2]: inactive | outcome [3]: inactive

CCCN1CCC[C@@H](c2cccc(O)c2)C1
Potency [1]: inactive | Potency [2]: inactive | outcome [3]: inactive

Cc1c2ccncc2c(C)c2c1[nH]c1ccccc12
Potency [1]: 1.58 µM (active) | Potency [2]: inactive | outcome [3]: inactive

COc1ccc(CNC(=O)/C=C/c2ccc3[nH]cc(CCN(C)C)c3c2)cc1
Potency [1]: inactive | Potency [2]: inactive | outcome [3]: inactive

N#C/C(=C/c1ccc(O)c(O)c1)C(N)=S
Potency [1]: inactive | outcome [4]: inactive | Potency [5]: 10 µM (active)

C=CCN1CCC23c4c5ccc(O)c4O[C@H]2C(=O)CC[C@@]3(O)C1C5 (some centres not stated)
Potency [1]: inactive | Potency [2]: inactive | outcome [3]: inactive

C[N+](C)(C)CC#CCOC(=O)Nc1cccc(Cl)c1
Potency [1]: inactive | Potency [2]: inactive | outcome [3]: inactive

NC(=O)CI
Potency [1]: inactive | Potency [2]: inactive | outcome [3]: inactive

Nc1ccc(CCN2CCN(c3cccc(C(F)(F)F)c3)CC2)cc1
Potency [1]: inactive | outcome [4]: inactive | max response [7]: 11.7% | outcome [3]: inactive

CN1CCC(c2c[nH]c3ccc(O)cc23)CC1
Potency [1]: inactive | Potency [2]: inactive | outcome [3]: inactive

C[C@H](Cc1ccc2c(c1)OC(C(=O)O)(C(=O)O)O2)NC[C@H](O)c1cccc(Cl)c1
Potency [1]: inactive | Potency [2]: inactive | outcome [3]: inactive

O=C1C=CC(=O)C=C1
Potency [1]: inactive | Potency [2]: inactive | outcome [3]: inactive

CCCN(CCC)[C@H]1CCc2c(F)ccc(O)c2C1
Potency [1]: inactive | Potency [2]: inactive | outcome [3]: inactive

CC(Cc1ccc(OCC(=O)O)cc1)NCC(O)c1cccc(Cl)c1 (configuration not stated)
Potency [1]: inactive | Potency [2]: inactive | outcome [3]: inactive
